Data on 40 compounds can be found in the supplement of paper PMC12024424.

Structures are written as SMILES. Counter-ions that a name gives are not always drawn.

The test system of the assay is Staphylococcus aureus Sa2 (MRSA, cystic fibrosis isolate). Description: growth reduction vs untreated control (viable cell count); higher = stronger antibacterial activity; extreme values may be limits of the assay. The note with it: 0.1 mM; 24 h. The method, then:
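Single-dose screen of the MedChem Express Drug Repurposing Library (0.1 mM, 1% DMSO) against planktonic MRSA S. aureus Sa2 (CF isolate) in TSB in 96-well plates, 37 °C aerobic, 24 h. Assays were run in triplicate and repeated twice.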
`Cc1cc2c(cc1CC(=O)c1sccc1S(=O)(=O)Nc1onc(C)c1Cl)OCO2` [Sitaxsentan (sodium)] had a growth reduction of 90%. In turn, `O=C(O)c1ccc(-n2nc(-c3ccccc3O)nc2-c2ccccc2O)cc1` [Deferasirox] yielded a growth reduction of 99%. Then `COc1ccc(C(=O)NC2(C(=O)O)Cc3ccccc3C2)cc1OCCc1cccc(C)c1`, with 96%. For `CNC(=O)c1cc(Oc2ccc(NC(=O)Nc3ccc(Cl)c(C(F)(F)F)c3)cc2)ccn1` [Sorafenib] the value was 100%; for `Cc1cc(CC(C)CC(C)(C)C)n(O)c(=O)c1` (stereo not given) [Piroctone olamine], 100%. Then `C#C[C@]1(OC(C)=O)CC[C@H]2[C@@H]3CCC4=C[C@@H](OC(C)=O)CC[C@@H]4[C@H]3CC[C@@]21C` [Ethynodiol diacetate], with 94%; and `CC1=C(/C=C/C(C)=C/C=C/C(C)=C/C(=O)Nc2ccc(O)cc2)C(C)(C)CCC1` [Fenretinide], with 100%.

`O=C(O)c1ccc2nc(-c3cc(Cl)cc(Cl)c3)oc2c1` [Tafamidis] registered a growth reduction of 100%. In turn, `O=c1nc(OC[C@@H]2COCCO2)cc2n1CCc1cc(C#CC3CC3)ccc1-2` registered a growth reduction of 93%.

Compound `CC(=O)O[C@]1(C(C)=O)CC[C@H]2[C@@H]3C=C(C)C4=CC(=O)CC[C@]4(C)[C@H]3CC[C@@]21C` [Megestrol acetate] showed a growth reduction of 91%. For `OC1(c2ccc(Cl)c(C(F)(F)F)c2)CCN(CCCC(c2ccc(F)cc2)c2ccc(F)cc2)CC1` [Penfluridol] the value was 100%; for `Cc1c(CN(C)C(=O)/C=C/c2cnc3c(c2)CCC(=O)N3)oc2ccccc12`, 100%; for `COC1=C(OC)C(=O)C(CCCCCCCCCC[P+](c2ccccc2)(c2ccccc2)c2ccccc2)=C(C)C1=O` [Mitoquinone (mesylate)], 100%.

In turn, `Cc1cccc(/C=N/Nc2cc(N3CCOCC3)nc(OCCc3ccccn3)n2)c1` [Apilimod] returned a growth reduction of 93%. In turn, `O=C(c1ccc(OCCN2CCCCC2)cc1)c1c(-c2ccc(O)cc2)sc2cc(O)ccc12` [Raloxifene (hydrochloride)] gave a growth reduction of 93%.

`Fc1ccc2c(CCNCc3cccc(OCC(F)(F)C(F)F)c3)c[nH]c2c1` [Idalopirdine Hydrochloride] had a growth reduction of 100%. In turn, `O=C(O)c1ccc2c(c1)CCCC(c1ccc(Cl)cc1Cl)=C2c1ccc(O[C@H]2CCN(CCCF)C2)cc1` had a growth reduction of 100%.

In turn, `COc1cc2ncnc(Nc3ccc(F)c(Cl)c3)c2cc1NC(=O)/C=C/CN1CCCCC1` [Dacomitinib] showed a growth reduction of 100%.

For the compound `Clc1ccc(C(Cn2ccnc2)OCc2c(Cl)cccc2Cl)c(Cl)c1` (stereo not given) [Isoconazole (nitrate)], the growth reduction is 100%. With `CC(C(=O)O)c1ccc2c(c1)CC(=O)c1ccccc1S2` (stereo not given) [Zaltoprofen], the growth reduction worked out at 98%.

Compound `CO[C@@H](Cc1ccc(OCCc2nc(-c3ccccc3)oc2C)c2ccsc12)C(=O)O` [Aleglitazar] displayed a growth reduction of 90%. Consider `OCCN1CCN(CCCN2c3ccccc3Sc3ccc(Cl)cc32)CC1` [Perphenazine], for which the growth reduction amounted to 100%. Compound `Cc1cc(C)cc([C@@H]2CCCN2Cc2ccc(Oc3ccc(C(N)=O)cc3F)cc2)c1` [Aticaprant] yielded a growth reduction of 100%. `CC1CS(=O)(=O)CCN1/N=C/c1ccc([N+](=O)[O-])o1` (stereo not given) [Nifurtimox] displayed a growth reduction of 100%.

As for `Cc1ccc([C@@H]2O[C@H](CO)[C@@H](O)[C@H](O)[C@H]2O)cc1Cc1ccc(-c2ccc(F)cc2)s1` [Canagliflozin], the growth reduction is 100%. For `O=C(O)Cc1ccccc1Nc1c(Cl)cccc1Cl` [Diclofenac (diethylamine)], the growth reduction came out at 100%.

Compound `CCc1nc(-c2cccc(C)c2)c(-c2ccnc(NC(=O)c3ccccc3)c2)s1` returned a growth reduction of 100%.

In turn, `CCCCc1oc2ccccc2c1C(=O)c1cc(I)c(OCCN(CC)CC)c(I)c1` [Amiodarone (hydrochloride)] registered a growth reduction of 98%. Turning to `CC(=O)Oc1ccccc1C(=O)Nc1ncc([N+](=O)[O-])s1` [Nitazoxanide], the growth reduction came out at 100%. On to `COc1cc(F)c(F)c(Nc2ccc(I)cc2F)c1NS(=O)(=O)C1(C[C@H](O)CO)CC1` [Refametinib], for which the growth reduction was 100%.

Regarding `CC(C)(C)c1cc(-c2cc(-c3ccc(C(=O)O)cc3)ccc2OCCO)ccc1N1CCCC1` [Trifarotene], the growth reduction turned out to be 100%. In turn, `Cc1ccc(-c2cc(C(F)(F)F)nn2-c2ccc(S(N)(=O)=O)cc2)cc1` [Celecoxib] displayed a growth reduction of 90%. Compound `C[C@H]1CNCCCN1S(=O)(=O)c1cccc2cncc(F)c12` [Ripasudil] displayed a growth reduction of 100%. Then `CCCCCCCCCCCCCCCC[N+](C)(C)CCN(Cc1ccc(OC)cc1)c1ncccn1` [Thonzonium (bromide)], with 100%; and `Cn1cnc([N+](=O)[O-])c1C[N+](C)(C)C/C=C/C(=O)Nc1cc2c(Nc3ccc(Cl)c(Br)c3)ncnc2cn1` [Tarloxotinib (bromide)], with 100%.

Regarding `Cc1cc2c(F)c(Oc3ncnn4cc(OC[C@@H](C)OC(=O)[C@H](C)N)c(C)c34)ccc2[nH]1` [Brivanib (alaninate)], the growth reduction was determined as 100%.

Compound `O=C(O)C1(c2ccc(-c3ccc(Cl)c(Cl)c3)c(F)c2)CC1` [Itanapraced] had a growth reduction of 100%.

The compound `Cc1ccc2c(=O)c3cccc(CC(=O)O)c3oc2c1C` [Vadimezan] came in with a growth reduction of 100%. `CN[C@H]1CN(c2ccc3c(=O)c(C(=O)O)cn(-c4nccs4)c3n2)C[C@@H]1OC` [Voreloxin (Hydrochloride)] registered a growth reduction of 100%.

`CC/C(=C(\c1ccccc1)c1ccc(OCCN(C)C)cc1)c1ccccc1` [Tamoxifen] came in with a growth reduction of 100%.
